From PubChem BioAssay (EPA / NIEHS)
The source made the active and inactive calls. How the source made its calls: active means hit-call score of the fitted dose curve at least 0.9, where 1 is the maximum; inactive means score below 0.9.

System: not listed separately
Assay: APR_HepG2_NuclearSize_72hr: Apredica 72-hour HepG2 Assay for Nuclear Size (AID 2282925)
Conditions: high-content imaging, actives raise or lower the signal
Procedure, shortened: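 Nuclear size was read by high-content imaging of Hoechst 33342 stain after formaldehyde fixation. Compounds ran 72 h on HepG2 at 0.39 to 200 uM, with final DMSO 0.5% v/v. Curves fitted both directions relative to DMSO control.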

SMILES | outcome
CCCCCCCC(=O)O | inactive
CCCCC[C@H](O)CC(=O)CCc1ccc(O)c(OC)c1 | inactive
CCc1ccc(CCOc2ccc(CC3SC(=O)NC3=O)cc2)nc1 (stereo not drawn) | inactive
CC(C)CCCCCCOC(=O)CCCCC(=O)OCCCCCCC(C)C | inactive
COCC(C)O (stereo not drawn) | inactive
CCCCCCCCCCCCCCCS(=O)(=O)Oc1ccccc1 | inactive
Cc1cc(C)c(O)c(C)c1 | inactive
C#C[C@]1(O)CC[C@H]2[C@@H]3CCC4=CC(=O)CC[C@@H]4[C@H]3CC[C@@]21C | inactive
CC(C)(C)c1ccc(O)c(C(C)(C)C)c1 | inactive
Oc1cccc(O)c1 | inactive
CC[C@H](C)[C@@H](C(=O)O)n1sc2ccccc2c1=O | inactive

System: not listed separately
Assay: ATG_CRE_CIS: Attagene CIS-FACTORIAL HepG2 Assay for human cAMP Responsive Element (CRE) binding protein 3 (AID 2282926)
Conditions: HepG2 CRE cis-reporter, Attagene multiplexed mRNA; actives raise or lower the signal
Procedure, shortened: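 Capillary electrophoresis of 6-FAM-labelled, HpaI-digested PCR products quantified reporter transcripts. These came from HepG2 transiently transfected with cis-element reporters and exposed to test chemicals for 24 hours, with DMSO defining baseline activity.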

SMILES | outcome | AC50
CCCCC(CC)COC(=O)CCCCC(=O)OCc1ccccc1 (stereo not drawn) | inactive | –
FC(F)(I)C(F)(F)C(F)(F)C(F)(F)C(F)(F)C(F)(F)I | inactive | –
Cc1oc(-c2ccccc2)nc1CCOc1ccc(C[C@H](Nc2ccccc2C(=O)c2ccccc2)C(=O)O)cc1 | inactive | –
CN1CCC[C@H]1c1cccnc1 | inactive | –
COCC(C)OCC(C)O (stereo not drawn) | inactive | –
CN1CCN(c2ccccc2/C=C2\SCCN(c3ccc(Cl)c(Cl)c3)C2=O)CC1 | inactive | –
CC(C)(C)CC(C)(C)c1ccc(O)c(-n2nc3ccccc3n2)c1 | inactive | –
C[C@@H]1C[C@H]2[C@@H]3CCC4=CC(=O)C=C[C@]4(C)[C@@]3(F)[C@@H](O)C[C@]2(C)[C@@]1(O)C(=O)COP(=O)(O)O | inactive | –
CCc1nn(C2CCCCC2)c2cc(C3(C#N)CCC(C(=O)O)CC3)ccc12 (stereo not drawn) | inactive | –
N#C[C@@H]1CC(F)(F)CN1C(=O)CNC1CC2CCC(C1)N2c1ncccn1 (stereo partly drawn) | inactive | –
CCCCCCCCC(=O)O | inactive | –
NC(=O)N(O)[C@@H]1C=C[C@H](Oc2cccc(Oc3ccc(F)cc3)c2)C1 | – | 22.6 µM (active)
CC(=O)CC(C)(C)O | inactive | –
CCCCCCCCCCCCCC[N+](C)(C)C | inactive | –
CC(=O)NC1(c2cccc(F)c2)CCN(CC[C@@]2(c3ccc(Cl)c(Cl)c3)CN(c3ccccc3)C(=O)CO2)CC1 | – | 46.6 µM (active)
CCCCCCCCCCCCc1ccccc1S(=O)(=O)O | inactive | –
Cc1cc(CCN2CCN(c3nsc4ccccc34)CC2)cc2c1NC(=O)CC2(C)C | inactive | –
CCCCCCC(=O)O | inactive | –

SMILES | outcome | AC50
OC1CCC(C2CCCCC2)CC1 (stereo not drawn) | inactive | –
Cc1ccc(S(=O)(=O)O)c(C)c1 | inactive | –
NCC(F)(F)C(F)(F)C(F)(F)C(F)(F)C(F)(F)C(F)(F)C(F)(F)F | inactive | –
O=[N+]([O-])c1ccc(O)cc1 | inactive | –
CC(C)(C)c1cccc(C(C)(C)C)c1O | – | 146 µM (active)
CCCCCCCC(=O)O | inactive | –
CCCCC[C@H](O)CC(=O)CCc1ccc(O)c(OC)c1 | inactive | –
CCc1ccc(CCOc2ccc(CC3SC(=O)NC3=O)cc2)nc1 (stereo not drawn) | inactive | –
CC(O)C(=O)O (stereo not drawn) | inactive | –
CC(C)CCCCCCOC(=O)CCCCC(=O)OCCCCCCC(C)C | inactive | –
O=C1OC2(c3ccccc31)c1cc(Br)c(O)c(Br)c1Oc1c2cc(Br)c(O)c1Br | inactive | –
COCC(C)O (stereo not drawn) | inactive | –
CCCCCCCCCCCCCCCS(=O)(=O)Oc1ccccc1 | inactive | –
Cc1cc(C)c(O)c(C)c1 | inactive | –
C#C[C@]1(O)CC[C@H]2[C@@H]3CCC4=CC(=O)CC[C@@H]4[C@H]3CC[C@@]21C | inactive | –
CC(C)(C)c1ccc(O)c(C(C)(C)C)c1 | inactive | –
Oc1cccc(O)c1 | inactive | –
CC[C@H](C)[C@@H](C(=O)O)n1sc2ccccc2c1=O | inactive | –

Biological target: CCAAT/enhancer-binding protein beta (Homo sapiens) (UniProt P17676)
Assay: ATG_C_EBP_CIS: Attagene CIS-FACTORIAL HepG2 Assay for human CCAAT/Enhancer Binding Protein (C/EBP) beta (AID 2282927)
Conditions: HepG2 Attagene cis-factorial transcription factor reporter; actives raise or lower the signal
Procedure, shortened: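 Endogenous C/EBPb-driven reporter transcripts measured in transfected human HepG2 cells at 24 h via RT-PCR and capillary electrophoresis of labelled fragments. Activity fitted in both directions relative to DMSO baseline.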

Chain of CCAAT/enhancer-binding protein beta (Homo sapiens) (P17676 whole entry, looked up): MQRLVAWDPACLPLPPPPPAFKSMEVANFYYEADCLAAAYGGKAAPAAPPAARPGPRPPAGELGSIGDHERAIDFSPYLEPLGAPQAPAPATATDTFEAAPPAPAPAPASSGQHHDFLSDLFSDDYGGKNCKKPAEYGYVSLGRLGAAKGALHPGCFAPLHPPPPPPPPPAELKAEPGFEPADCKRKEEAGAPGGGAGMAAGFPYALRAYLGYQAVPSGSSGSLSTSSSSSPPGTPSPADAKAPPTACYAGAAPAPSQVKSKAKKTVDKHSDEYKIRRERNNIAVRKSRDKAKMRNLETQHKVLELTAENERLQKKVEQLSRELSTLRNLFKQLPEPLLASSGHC

SMILES | outcome | AC50
CCCCC(CC)COC(=O)CCCCC(=O)OCc1ccccc1 (stereo not drawn) | inactive | –
FC(F)(I)C(F)(F)C(F)(F)C(F)(F)C(F)(F)C(F)(F)I | inactive | –
Cc1oc(-c2ccccc2)nc1CCOc1ccc(C[C@H](Nc2ccccc2C(=O)c2ccccc2)C(=O)O)cc1 | inactive | –
CN1CCC[C@H]1c1cccnc1 | inactive | –
COCC(C)OCC(C)O (stereo not drawn) | inactive | –
CN1CCN(c2ccccc2/C=C2\SCCN(c3ccc(Cl)c(Cl)c3)C2=O)CC1 | inactive | –
CC(C)(C)CC(C)(C)c1ccc(O)c(-n2nc3ccccc3n2)c1 | inactive | –
C[C@@H]1C[C@H]2[C@@H]3CCC4=CC(=O)C=C[C@]4(C)[C@@]3(F)[C@@H](O)C[C@]2(C)[C@@]1(O)C(=O)COP(=O)(O)O | inactive | –
CCc1nn(C2CCCCC2)c2cc(C3(C#N)CCC(C(=O)O)CC3)ccc12 (stereo not drawn) | inactive | –
N#C[C@@H]1CC(F)(F)CN1C(=O)CNC1CC2CCC(C1)N2c1ncccn1 (stereo partly drawn) | inactive | –
CCCCCCCCC(=O)O | inactive | –
NC(=O)N(O)[C@@H]1C=C[C@H](Oc2cccc(Oc3ccc(F)cc3)c2)C1 | inactive | –
CC(=O)CC(C)(C)O | inactive | –
CCCCCCCCCCCCCC[N+](C)(C)C | inactive | –
CC(=O)NC1(c2cccc(F)c2)CCN(CC[C@@]2(c3ccc(Cl)c(Cl)c3)CN(c3ccccc3)C(=O)CO2)CC1 | – | 54.7 µM (active)
CCCCCCCCCCCCc1ccccc1S(=O)(=O)O | inactive | –
Cc1cc(CCN2CCN(c3nsc4ccccc34)CC2)cc2c1NC(=O)CC2(C)C | – | 7.43 µM (active)
CCCCCCC(=O)O | inactive | –

SMILES | outcome | AC50
OC1CCC(C2CCCCC2)CC1 (stereo not drawn) | inactive | –
Cc1ccc(S(=O)(=O)O)c(C)c1 | inactive | –
NCC(F)(F)C(F)(F)C(F)(F)C(F)(F)C(F)(F)C(F)(F)C(F)(F)F | inactive | –
O=[N+]([O-])c1ccc(O)cc1 | inactive | –
CC(C)(C)c1cccc(C(C)(C)C)c1O | inactive | –
CCCCCCCC(=O)O | inactive | –
CCCCC[C@H](O)CC(=O)CCc1ccc(O)c(OC)c1 | inactive | –
CCc1ccc(CCOc2ccc(CC3SC(=O)NC3=O)cc2)nc1 (stereo not drawn) | inactive | –
CC(O)C(=O)O (stereo not drawn) | inactive | –
CC(C)CCCCCCOC(=O)CCCCC(=O)OCCCCCCC(C)C | inactive | –
O=C1OC2(c3ccccc31)c1cc(Br)c(O)c(Br)c1Oc1c2cc(Br)c(O)c1Br | inactive | –
COCC(C)O (stereo not drawn) | inactive | –
CCCCCCCCCCCCCCCS(=O)(=O)Oc1ccccc1 | inactive | –
Cc1cc(C)c(O)c(C)c1 | inactive | –
C#C[C@]1(O)CC[C@H]2[C@@H]3CCC4=CC(=O)CC[C@@H]4[C@H]3CC[C@@]21C | inactive | –
CC(C)(C)c1ccc(O)c(C(C)(C)C)c1 | inactive | –
Oc1cccc(O)c1 | inactive | –
CC[C@H](C)[C@@H](C(=O)O)n1sc2ccccc2c1=O | inactive | –
